Activity calls are given as the source filed them.
Legend:
[1] = binders of probe aFSTL3 on microarray, primary screen, stem cell growth factor project, biochemical, small-molecule microarray, fluorescence 635/667 (AID 1064); settings: higher = more signal;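 note: measures binding of the biotinylated anti-FSTL3 antibody to printed compounds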
[2] = binders from COS7 lysate, DM2A8 probe, primary screen, torsin A project, cell lysate, small-molecule microarray, fluorescence 635/667 (AID 1065); settings: higher = more signal, COS7 lysate expressing mutant human TOR1A
[3] = binders of probe aFGF2 on microarray, primary screen, stem cell growth factor project, biochemical, small-molecule microarray, fluorescence 635/667 (AID 1067); settings: higher = more signal;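 note: measures binding of biotinylated aFGF2 protein to printed compounds on slides; z-score merges feature fluorescence and signal-to-noise across triplicate slides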
[4] = binders of probe aFGF10 on microarray, primary screen, stem cell growth factor project, biochemical, small-molecule microarray, fluorescence 635/667 (AID 1071); settings: higher = more signal;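 note: score merges 667 nm spot intensity and signal to noise from triplicate slides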
[5] = biological target: Neurogenic locus notch homolog protein 2 (Homo sapiens) (UniProt Q04721); assay: Notch2 binders on small-molecule microarrays, primary screen, biochemical, small-molecule microarray, 635 nm fluorescence, stem cell growth factors (AID 1073); settings: Notch2 binding, higher = more signal
[6] = biological target: Pro-neuregulin-1, membrane-bound isoform (Homo sapiens) (UniProt Q02297); assay: NRG1 binders on small-molecule microarrays, primary screen, psychiatric disease protein project, biochemical, small-molecule microarray, fluorescence 635/667 (AID 1075); settings: NRG1 binding, 635 nm fluorescence, higher = more signal;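 note: score combines 667 nm spot fluorescence with signal to noise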
[7] = tested on: Neuregulin-1 EGF-like domain; assay: binders of neuregulin-1 EGF-like domain, primary screen, biochemical, small-molecule microarray, 635 nm fluorescence (AID 1081); settings: small-molecule microarray binding, higher = more signal;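 note: binding of the protein to compounds printed on small-molecule microarray slides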
[8] = FRG1 promoter luciferase signal modulators, primary screen, FRG1 inhibition for FSHD, cell-based, C2C12 myotubes, firefly/Renilla luciferase, luminescence (AID 1084); settings: higher = more signal, called active from +8 up or from −8 down
[9] = binders of probe aFST on microarray, primary screen, stem cell growth factor project, biochemical, small-molecule microarray, fluorescence 635/667 (AID 1086); settings: higher = more signal;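 note: score merges 667 nm fluorescence with signal-to-noise of each printed compound spot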
[10] = binders of probe aHhip on microarray, primary screen, stem cell growth factor project, biochemical, small-molecule microarray, fluorescence 635/667 (AID 1087); settings: higher = more signal;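 note: score merges spot fluorescence at 667nm with spot signal to noise ratio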
[11] = tested on: PRMT1 (protein arginine N-methyltransferase 1); assay: PRMT1 binders on small-molecule microarrays, primary screen, biochemical, small-molecule microarray, 635 nm fluorescence (AID 1088); settings: small-molecule microarray binding, higher = more signal;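 note: binding of Prmt1 protein to compounds spotted on small-molecule microarray slides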
[12] = yeast growth modulation, basal conditions, primary screen, YJM789 clinical isolate, OD600, 24 h (AID 1089);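 note: growth of clinical yeast isolate S. cerevisiae YJM 789 seeded 1000 cells per well; test concentration not given here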; settings: S. cerevisiae YJM789 growth, higher = more signal, called active from +8 up or from −8 down
[13] = fission yeast growth modulation, primary screen, strain 972, OD600, 24 h, no modulator (AID 1090);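 note: basal condition with compound alone and no growth modifier present; test concentration not given here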; settings: S. pombe 972 growth, higher = more signal, called active from +8 up or from −8 down
[14] = S. cerevisiae growth modulation with rapamycin, primary screen, strain BY4716, OD600, 96 h (AID 1091); settings: higher = more signal, called active from +8 up or from −8 down; note: test concentration not given here
[15] = biological target: Torsin-1A-interacting protein 2 (Homo sapiens) (UniProt Q8NFQ8); assay: LULL1 binders on small-molecule microarray, primary screen, cell lysate, human LULL1 lysate, 635/667 nm fluorescence (AID 1092); settings: hLULL1 lysate binding, 635 nm fluorescence, higher = more signal;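 note: probe is lysate of COS7 cells overexpressing human LULL1; score merges per-feature 667 nm fluorescence with signal-to-noise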
[16] = E. coli growth modulation, two-sided OD650, primary screen, E. coli filamentation project, strain DRC41, 24 h (AID 1093); settings: OD650, 24 h, higher = more signal, called active from +8 up or from −8 down;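 note: MC1000 strain lacking acrAB efflux and sulA so SOS filamentation is blocked; test concentration not given here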
[17] = small-molecule microarray binders of probe aLefty2, primary screen, biochemical, biotinylated probe, 635/667 nm fluorescence (AID 1094); settings: higher = more signal;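 note: score merges spot fluorescence near 667 nm with spot signal-to-noise ratio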
[18] = tested on: Noggin (protein binding on small-molecule microarray); assay: Noggin binders on small-molecule microarray, primary screen, biochemical, 635/667 nm fluorescence (AID 1095); settings: 635 nm fluorescence, higher = more signal;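 note: score merges 667 nm feature fluorescence with signal to noise over triplicate slides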
[19] = biological target: Neurogenic locus notch homolog protein 3 (Homo sapiens) (UniProt Q9UM47); assay: NOTCH3 binders on small-molecule microarray, primary screen, biochemical, 635/667 nm fluorescence (AID 1096); settings: NOTCH3 binding, 635 nm fluorescence, higher = more signal
[20] = small-molecule microarray binders of probe aEGFR, primary screen, biochemical, biotinylated probe, 635/667 nm fluorescence (AID 1097); settings: higher = more signal;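 note: probe is a biotinylated anti-EGFR antibody binding compounds printed on slides; score combines fluorescence near 667 nm and signal to noise of each spot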

Torsin-1A-interacting protein 2 (Homo sapiens), sequence (Q8NFQ8 whole entry, looked up): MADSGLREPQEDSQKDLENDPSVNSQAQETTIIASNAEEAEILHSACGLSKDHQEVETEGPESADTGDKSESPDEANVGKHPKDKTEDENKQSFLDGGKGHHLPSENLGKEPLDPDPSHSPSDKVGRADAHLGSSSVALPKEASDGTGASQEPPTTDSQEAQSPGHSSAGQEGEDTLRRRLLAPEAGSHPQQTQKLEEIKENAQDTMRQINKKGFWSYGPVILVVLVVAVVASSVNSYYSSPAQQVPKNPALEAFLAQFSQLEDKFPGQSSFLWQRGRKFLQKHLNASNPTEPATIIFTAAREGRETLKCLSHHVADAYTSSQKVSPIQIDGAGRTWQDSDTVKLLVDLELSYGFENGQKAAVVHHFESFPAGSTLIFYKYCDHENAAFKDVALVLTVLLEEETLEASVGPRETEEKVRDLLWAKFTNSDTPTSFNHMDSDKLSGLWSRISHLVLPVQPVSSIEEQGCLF
Pro-neuregulin-1, membrane-bound isoform (Homo sapiens), sequence (Q02297 whole entry, looked up, the tested form may be a part, canonical isoform): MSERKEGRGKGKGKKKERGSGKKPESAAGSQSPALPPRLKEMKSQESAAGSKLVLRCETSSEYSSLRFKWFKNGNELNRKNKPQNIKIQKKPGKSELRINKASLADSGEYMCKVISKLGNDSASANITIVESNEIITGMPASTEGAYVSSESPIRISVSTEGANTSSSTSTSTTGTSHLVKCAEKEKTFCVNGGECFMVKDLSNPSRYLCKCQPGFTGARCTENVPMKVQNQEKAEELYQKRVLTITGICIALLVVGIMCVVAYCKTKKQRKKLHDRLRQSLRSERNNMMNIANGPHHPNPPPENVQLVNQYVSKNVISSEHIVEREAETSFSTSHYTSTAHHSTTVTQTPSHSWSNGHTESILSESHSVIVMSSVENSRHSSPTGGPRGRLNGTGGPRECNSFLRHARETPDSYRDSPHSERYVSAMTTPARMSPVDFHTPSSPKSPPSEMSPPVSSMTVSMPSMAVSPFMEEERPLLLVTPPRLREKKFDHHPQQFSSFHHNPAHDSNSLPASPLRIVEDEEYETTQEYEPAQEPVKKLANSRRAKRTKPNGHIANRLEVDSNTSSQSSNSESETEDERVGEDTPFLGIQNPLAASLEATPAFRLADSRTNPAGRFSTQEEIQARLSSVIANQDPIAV
Neurogenic locus notch homolog protein 3 (Homo sapiens), sequence (Q9UM47 whole entry, looked up): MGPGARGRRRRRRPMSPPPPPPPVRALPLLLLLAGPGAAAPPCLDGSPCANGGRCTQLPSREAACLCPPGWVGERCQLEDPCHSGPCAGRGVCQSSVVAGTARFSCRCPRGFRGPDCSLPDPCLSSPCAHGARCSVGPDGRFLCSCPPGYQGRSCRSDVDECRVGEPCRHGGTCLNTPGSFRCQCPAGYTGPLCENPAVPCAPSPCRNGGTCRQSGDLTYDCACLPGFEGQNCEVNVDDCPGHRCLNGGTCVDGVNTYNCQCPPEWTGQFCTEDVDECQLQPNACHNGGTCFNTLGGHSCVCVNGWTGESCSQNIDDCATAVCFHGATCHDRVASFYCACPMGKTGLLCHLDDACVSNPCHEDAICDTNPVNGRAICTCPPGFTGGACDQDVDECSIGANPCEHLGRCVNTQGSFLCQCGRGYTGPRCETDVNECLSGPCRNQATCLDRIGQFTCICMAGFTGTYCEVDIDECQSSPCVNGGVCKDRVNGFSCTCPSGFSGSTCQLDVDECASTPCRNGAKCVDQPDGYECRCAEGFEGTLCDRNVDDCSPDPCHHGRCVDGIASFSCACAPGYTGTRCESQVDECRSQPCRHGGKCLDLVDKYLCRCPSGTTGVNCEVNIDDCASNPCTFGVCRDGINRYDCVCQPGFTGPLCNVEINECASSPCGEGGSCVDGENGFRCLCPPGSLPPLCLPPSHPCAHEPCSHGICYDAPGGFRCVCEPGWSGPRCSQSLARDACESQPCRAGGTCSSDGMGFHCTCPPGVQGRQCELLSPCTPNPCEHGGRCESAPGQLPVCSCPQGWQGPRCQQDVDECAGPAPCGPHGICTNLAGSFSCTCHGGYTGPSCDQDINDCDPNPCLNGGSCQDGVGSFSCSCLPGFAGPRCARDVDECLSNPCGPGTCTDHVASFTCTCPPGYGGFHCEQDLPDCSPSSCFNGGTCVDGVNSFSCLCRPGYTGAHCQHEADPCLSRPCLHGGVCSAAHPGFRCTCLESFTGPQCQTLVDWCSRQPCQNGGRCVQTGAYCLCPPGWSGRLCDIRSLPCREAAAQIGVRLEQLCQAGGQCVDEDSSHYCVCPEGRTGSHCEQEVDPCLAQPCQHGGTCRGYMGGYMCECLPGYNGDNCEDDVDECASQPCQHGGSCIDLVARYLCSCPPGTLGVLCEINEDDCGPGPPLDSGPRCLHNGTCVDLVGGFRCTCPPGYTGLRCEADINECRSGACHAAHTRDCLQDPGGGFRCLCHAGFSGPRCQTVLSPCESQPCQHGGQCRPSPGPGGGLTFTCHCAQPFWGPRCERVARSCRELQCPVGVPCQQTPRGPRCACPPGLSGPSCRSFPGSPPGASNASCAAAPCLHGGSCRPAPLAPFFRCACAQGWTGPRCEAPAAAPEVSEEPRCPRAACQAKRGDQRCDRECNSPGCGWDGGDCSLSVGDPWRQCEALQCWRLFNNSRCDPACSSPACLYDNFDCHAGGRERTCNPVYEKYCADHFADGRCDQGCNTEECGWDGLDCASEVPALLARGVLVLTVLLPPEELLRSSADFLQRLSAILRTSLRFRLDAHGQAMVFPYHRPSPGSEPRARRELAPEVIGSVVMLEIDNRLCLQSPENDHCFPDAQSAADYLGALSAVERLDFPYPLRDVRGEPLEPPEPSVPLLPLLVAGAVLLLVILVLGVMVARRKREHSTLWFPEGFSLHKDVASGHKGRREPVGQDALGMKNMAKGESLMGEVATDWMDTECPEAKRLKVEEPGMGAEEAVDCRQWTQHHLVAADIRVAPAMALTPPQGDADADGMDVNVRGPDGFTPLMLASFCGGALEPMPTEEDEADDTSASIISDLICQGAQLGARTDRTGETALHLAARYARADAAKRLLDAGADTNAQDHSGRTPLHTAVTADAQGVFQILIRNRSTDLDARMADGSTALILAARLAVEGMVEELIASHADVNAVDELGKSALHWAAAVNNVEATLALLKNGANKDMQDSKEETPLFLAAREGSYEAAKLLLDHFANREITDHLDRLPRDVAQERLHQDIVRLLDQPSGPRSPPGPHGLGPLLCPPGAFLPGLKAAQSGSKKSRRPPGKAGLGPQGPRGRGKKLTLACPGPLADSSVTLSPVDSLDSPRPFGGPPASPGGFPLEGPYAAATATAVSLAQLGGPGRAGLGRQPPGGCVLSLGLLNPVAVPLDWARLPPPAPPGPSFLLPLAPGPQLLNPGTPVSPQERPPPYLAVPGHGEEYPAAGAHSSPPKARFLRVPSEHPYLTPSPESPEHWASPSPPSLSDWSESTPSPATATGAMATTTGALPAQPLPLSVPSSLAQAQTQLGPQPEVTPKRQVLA

Row | SMILES | composite z-score [1] | composite z-score [2] | composite z-score [3] | composite z-score [4] | composite z-score [5] | composite z-score [6] | composite z-score [7] | z-score [8] | composite z-score [9] | composite z-score [10] | composite z-score [11] | z-score [12] | z-score [13] | z-score [14] | composite z-score [15] | z-score [16] | composite z-score [17] | composite z-score [18] | composite z-score [19] | composite z-score [20]
1 | N#Cc1ccc(NN2C(C(O)c3ccc(F)cc3)C=CC3C(=O)N(c4ccccc4)C(=O)C32)cc1 (stereo not given) | -0.28 | -0.17 | 0.183 | -0.0175 | 0.47 | 1.4 | 1.07 | 0.0158 (inactive) | 0.87 | -0.353 | 1.24 | 0.537 (inactive) | 2.45 (inactive) | 2.57 (inactive) | 3.21 | -0.538 (inactive) | -0.0477 | -0.868 | 0.443 | -0.257
2 | O=C1O[C@H](c2ccccc2)[C@H](c2ccccc2)N2[C@H]1[C@@H](C(=O)N1CCN(c3ncccn3)CC1)[C@]1(C(=O)Nc3ccc(C#CC4(O)CCCCCC4)cc31)[C@H]2c1ccc(OCCO)cc1 | 0.696 | 0.968 | 0.0583 | 1.2 | 1.52 | 2.25 | 1.22 | 1.8 (inactive) | 2.45 | 0.334 | 1.53 | 2.89 (inactive) | 1.42 (inactive) | 5.4 (inactive) | 3.79 | -0.409 (inactive) | 1.19 | 1.68 | 1.08 | 0.471
3 | COC(=O)[C@H](Cc1ccccc1)N1CC(/C=C/C2CC2)=C[C@H]1[C@H](O)Cc1ccccc1 | -0.284 | 0.177 | -0.104 | 0.6 | 0.34 | 0.821 | 1.01 | -2.56 (inactive) | 0.101 | 0.0274 | 1.54 | -0.457 (inactive) | -3.67 (inactive) | -0.677 (inactive) | 1.18 | -0.25 (inactive) | -0.161 | 0.961 | 0.899 | -0.0343
4 | CC1=C([C@H](O)CCc2ccccc2)[C@H](CO)[C@@H]2C(=O)N(C)C(=O)[C@@H]2C1 | -0.0659 | 0.388 | 0.411 | 0.0805 | 0.451 | 0.174 | 0.493 | -0.445 (inactive) | 0.0014 | -0.137 | 0.958 | 0.618 (inactive) | -0.589 (inactive) | 0.123 (inactive) | 1.07 | 1.3 (inactive) | -0.152 | 0.296 | 0.394 | -0.154
5 | COc1ccc([Si](C)(C)[C@H]2[C@H](CCn3cc([C@H](O)c4ccccc4)nn3)O[C@@]3(C(=O)N(Cc4ccc(N5C(=O)c6cccc7cccc5c67)cc4)c4ccccc43)[C@@H]2C)cc1 | 0.193 | -0.241 | -0.159 | 0.595 | -0.715 | 0.45 | 1.1 | -3.35 (inactive) | -0.403 | -0.0994 | 0.643 | 0.642 (inactive) | 1.17 (inactive) | 2.55 (inactive) | 0.277 | 0.021 (inactive) | -0.0674 | -0.162 | -0.0817 | -0.285

Source: PubChem BioAssay
